Experiment [1] concerns the target D(1A) dopamine receptor (Homo sapiens) (UniProt P21728). Put plainly: HTS Assay for Allosteric Agonists of the Human D1 Dopamine Receptor: Primary Screen for Potentiators (AID 488982). Further: 0% is about no effect. In short, it runs like this:
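Calcium flux in an inducible, force-coupled HEK293 Trex D1 line (overnight at 30 C): agonist mode is the 180 s kinetic read after compound; potentiator mode is the following 180 s read after dopamine at EC20.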

For experiment [2] the target is unchanged. Put plainly: HTS Assay for Allosteric Agonists of the Human D1 Dopamine Receptor: Primary Screen for Antagonists (AID 488983).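 Further: calcium flux response to an EC80 dopamine challenge measured with no-wash dye; on the % scale 0 is the no-effect control and ±100 the full control effect; nearly all actives have a fitted effect of over 65% in size.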 The gist of the method: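 Calcium-flux read-out in inducible HEK293 T-REx cells expressing D1, dye-loaded 30–90 min at room temperature. Kinetic reads: 180 s after compound (agonist phase), then 180 s after an EC80 dopamine challenge.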

The nature of experiment [3]: Validation screen for small molecules that induce genotoxicity in human embryonic kidney (HEK293T) cells expressing luciferase-tagged ELG1 (AID 493106). Further: 0% is about no effect. The gist of the method: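 ELG1-luciferase reporter readout (ONE-Glo, 30 min, room temperature) after 16 hr compound treatment at 37 °C of HEK293T cells at 2,000 per well. Rising luminescence flags genotoxic stress.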

In experiment [4] the target is ATPase family AAA domain-containing protein 5 (Homo sapiens) (UniProt Q96QE3). Put plainly: Validation screen for small molecules that inhibit ELG1-dependent DNA repair in human embryonic kidney (HEK293T) cells expressing luciferase-tagged ELG1 (AID 493107).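 Further: series mostly up to about 46 µM; on the % scale 0 is the no-effect control and ±100 the full control effect; inhibitors lower the ELG1-luciferase luminescence signal; nearly all actives have a fitted effect of over 70% in size.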 The gist of the method: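 Luciferase read-out, ONE-Glo, 30 min at room temperature, follows 16 h co-exposure at 37 C of compound and the DNA-damaging agent 5-fluorouridine. Cells: HEK293T with ELG1-luciferase fusion, 2,000 per well, DMSO as vehicle.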

The target of experiment [5] is Thyrotropin-releasing hormone receptor (Homo sapiens) (UniProt P34981). In words: qHTS for Small Molecule Agonists and Allosteric Enhancers of Human TRH Receptor: Validation Screen for Agonists (AID 493127;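 active means calcium activation more than 3 SD above the typical response in the agonist read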;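 further: intracellular calcium rise by fluo-8 fluorescence before TRH EC20 addition; 0% is about no effect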). Particulars: TRH receptor agonist cell assay; at 2 µM; stronger effect = higher value. In short, it runs like this: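 Compound-evoked intracellular calcium release in fluo-8-loaded TRHR cells, read kinetically on FDSS (Ex 480/Em 530, 1 s/cycle) after 23 nL pintool transfer. Agonist phase preceded 10 nM TRH EC20 addition.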
A general note: In qHTS, concentration-response curves come from the screen itself.

Experiment [6] is described as follows: Nrf2 qHTS screen for inhibitors: Validation (AID 493153; active means well fitted inhibition curve with a large enough effect in the main read-out, with a control signal flat, not every such curve was filed as active). The following applies: viability change: measured here: cytotoxicity max response. In short, it runs like this:
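Concentration-response on A549 ARE_Fluc reporter cells exposed 18-24 h at 37 C, 5% CO2. Cytotoxicity read first by CellTiter-Fluor fluorescence (Ex 405/Em 525), then Nrf2 inhibition by BugLite luminescence after 15 min.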

Experiment [7] is described as follows: qHTS for Inhibitors of Cell Surface uPA Generation: Validation Assay (AID 493164).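 Further: RAW 264.7 macrophage cells exposed to compound for 18 h; 0% is about no effect.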 In short, it runs like this:
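ATP-Lite luminescence read-out: ATP remains high when uPA activity-dependent LF translocation into the cytoplasm is blocked. RAW 264.7 cells, 18 h compound exposure at 37 C; 7-point titration, 2.45 nM to 38.3 uM final.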

For experiment [8], the target named is Galactokinase (Homo sapiens) (UniProt P51570). In words: qHTS Validation Assay for Inhibitors of Human Galactokinase (GALK) (AID 493189). Further: 0% is about no effect. In short, it runs like this:
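Inhibition was measured as remaining ATP, detected by luciferase luminescence after a 1 h room-temperature reaction. Final conditions: 5 nM GALK, 100 uM galactose, 35 uM ATP, pH 8.0 HEPES buffer.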

Experiment [9] concerns the target Phosphoglycerate kinase, glycosomal (Trypanosoma brucei brucei) (UniProt P07378). Put plainly: qHTS Validation Assay to Find Inhibitors of Phosphoglycerate Kinase (AID 504547).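 Further: control wells lack PGK and mark full inhibition.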 The gist of the method: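 Luminescence end-point (Kinase-Glo Plus, 10 min) after a 60 min room-temperature coupled reaction. GAPDH at 100nM final supplies 1,3-BPG to PGK. Buffer: 100mM TEA pH 7.6, 5mM MgCl2, 0.01% Tween-20. Wells lacking PGK served as controls.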

The target in experiment [10] is phosphoglycerate mutase (Leishmania major) (UniProt Q4Q090). In words: qHTS Validation Assay to Find Inhibitors of Phosphoglycerate Mutase (AID 504548). Further: series mostly up to about 58 µM; on the % scale 0 is the no-effect control and ±100 the full control effect. The gist of the method:
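Luminescent end-point read-out via Kinase-GloPlus after a 10-minute development. Reaction: 1.25nM Leishmania major PGAM with substrate and compound, 45 minutes at room temperature in TEA buffer (pH 7.6) with MgCl2 and Tween-20.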

Experiment [11] is described as follows: qHTS for Inhibitors of ATXN expression: Validation (AID 588378). Further: series mostly up to about 57 µM; on the % scale 0 is the no-effect control and ±100 the full control effect; nearly all actives have a fitted effect of over 75% in size. The gist of the method:
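Luciferase luminescence (Bright-Glo) from an ATXN2-FFLuc HEK293 line after 24 h compound exposure at 37 °C, preceded by a CellTiter-Fluor fluorescence viability read. Serial dilutions of a reference ATXN2 inhibitor and a luciferase inhibitor served as controls.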

Experiment [12] has as its target DNA dC->dU-editing enzyme APOBEC-3G (Homo sapiens) (UniProt Q9HC16). Put plainly: qHTS for inhibitors of Vif-A3G interactions: Validation (AID 588379). Further: 0% is about no effect. In short, it runs like this: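 Yellow fluorescence (Ex 488, Em 500-530) of Vif-coexpressing HeLa A3G-eYFP cells, scanned by Acumen cytometer, reports blocked A3G degradation. Cells plated at 700/well overnight at 37 deg C before compound addition, then a further overnight compound incubation at 37 deg C.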

The target in experiment [13] is Voltage-gated inwardly rectifying potassium channel KCNH2 (Homo sapiens) (UniProt Q12809). In words: qHTS Assay for Small Molecule Inhibitors of the Human hERG Channel Activity (AID 588834).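 Further: top concentration of the series differs between compounds; on the % scale 0 is the no-effect control and ±100 the full control effect; lower thallium flux fluorescence means stronger hERG block; nearly all actives have a fitted effect of over 50% in size.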 In short, it runs like this: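 hERG block measured as reduced thallium-dye (FluxOR) fluorescence after stimulation buffer addition, read over 2 min. Cells were hERG-BacMam-transduced U2OS exposed to compound ~10 min […]; concentration-response fitted with Hill equation for AC50.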

The target of experiment [14] is Glutaminase kidney isoform, mitochondrial (Homo sapiens) (UniProt O94925). Put plainly: qHTS for Inhibitors of Glutaminase (GLS): LOPAC Validation (AID 624146). Further: potency means the concentration at half of the fitted maximal effect; nearly all actives have a fitted effect of over 60% in size. The gist of the method:
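Coupled fluorescence readout: glutamate oxidase/HRP/Amplex Red detect glutamate formed by hKGA from L-glutamine (1 mM solution added). Buffer 45 mM KH2PO4 pH 8.2, 0.02% Tween-20; reads at t0 and 30 min RT.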

The nature of experiment [15]: qHTS of Trypanosoma Brucei Inhibitors: LOPAC Validation (AID 624147). Further: 0% is about no effect. The gist of the method: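 Quantitative HTS: titrated library compounds versus trypanosomal pyruvate kinase in TEA buffer (pH 7.2) containing KCl, MgCl2, BSA and Tween-20. Reactions were initiated with ADP, 130 uM final. Kinase-Glo Plus luminescence was read after 45 min at RT.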
Experiment [16] addresses Glucagon-like peptide 1 receptor (Homo sapiens) (UniProt P43220). In words: qHTS of GLP-1 Receptor Agonists: LOPAC Validation (AID 624148).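 Further: luminescence from a luciferase reporter switched on by cAMP; 0% is about no effect; higher luminescence signal means agonism.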 The gist of the method: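 Agonism scored as increased luciferase luminescence driven by cAMP in HEK293 clones carrying GLP-1R. Cells settled 12 hours, received compound for 4-6 hr at 37 deg C, 5% CO2, and were read after 12 min detection reagent at RT.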

Experiment [17] can be described thus: qHTS of Nrf2 Activators: LOPAC Validation (AID 624149). Further: 0% is about no effect. The gist of the method:
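Luciferase signal from ARE activation, read with Steady-Glo after 30 min at room temperature. Compounds were pin-transferred onto AREc32_Fluc cells (1000/well, OPTI-MEM/5% FBS, seeded overnight) and left 24 hr at 37 deg C.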

Experiment [18] can be described thus: HTS Assay for Allosteric Antagonists of the Human D2 Dopamine Receptor: Hit Validation in HTRF (AID 624455).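 Further: stable D1 dopamine receptor cell line scored for blocking the D1 response; on the % scale 0 is the no-effect control and ±100 the full control effect.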 In short, it runs like this: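 Inhibition of the D1-mediated response was measured by HTRF. Cells used were a line stably expressing the D1 dopamine receptor.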
A general note: TR-FRET usually uses a lanthanide donor and a delayed reading to cut background.

Experiment [19] deals with Arylsulfatase A (Homo sapiens) (UniProt P15289). Put plainly: qHTS screen for enhancers of Arylsulfatase A (ASA1): LOPAC Validation Assay (AID 720538). Further: 0% is about no effect. The gist of the method:
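Enhancer assay in patient-derived MLD fibroblasts carrying ASA-I179S: 48 h compound exposure at 37 C, then 14 h room-temperature pNCS turnover (0.5 mM final) in lysis buffer. Read by fluorescence at 525/598 nm after NaOH stop.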

The nature of experiment [20]: qHTS for compounds that reverse cellular toxicity of Amyloid beta (A-beta) peptide in yeast: LOPAC Validation Assay (AID 720559).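 Further: plate controls were DMSO for no effect and equimolar ferric chloride plus clioquinol rescue for full effect.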 In short, it runs like this: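 Rescue of A-beta toxicity was scored as yeast growth by 600 nm absorbance after 48 hr at 30 C with compound. Normalization used DMSO (negative) and equimolar ferric chloride plus clioquinol (positive).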

Results filed as inconclusive are left out. The source made the active and inactive calls. Unless noted, the call rests on the fitted dose curve; in most records, active means well fitted curve in the direction sought with a large enough effect; inconclusive means small, poorly fitted or top-dose-only effect, or another doubt; inactive means no such curve, though single readings can be large; an effect the other way counts as inactive or inconclusive.

Chain of D(1A) dopamine receptor (Homo sapiens) (P21728 whole entry, looked up): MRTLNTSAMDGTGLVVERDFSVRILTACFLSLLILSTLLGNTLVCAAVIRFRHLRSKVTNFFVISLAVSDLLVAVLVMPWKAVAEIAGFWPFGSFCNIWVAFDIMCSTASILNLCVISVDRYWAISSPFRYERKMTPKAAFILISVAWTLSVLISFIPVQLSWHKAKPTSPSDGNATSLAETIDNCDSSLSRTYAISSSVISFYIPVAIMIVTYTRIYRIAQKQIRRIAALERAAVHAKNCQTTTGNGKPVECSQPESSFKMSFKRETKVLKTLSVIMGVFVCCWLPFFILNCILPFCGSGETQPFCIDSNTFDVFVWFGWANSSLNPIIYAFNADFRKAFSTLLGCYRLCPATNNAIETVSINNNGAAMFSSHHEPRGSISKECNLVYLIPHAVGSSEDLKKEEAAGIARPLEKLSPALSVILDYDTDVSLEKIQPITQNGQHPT
Chain of Voltage-gated inwardly rectifying potassium channel KCNH2 (Homo sapiens) (Q12809 whole entry, looked up): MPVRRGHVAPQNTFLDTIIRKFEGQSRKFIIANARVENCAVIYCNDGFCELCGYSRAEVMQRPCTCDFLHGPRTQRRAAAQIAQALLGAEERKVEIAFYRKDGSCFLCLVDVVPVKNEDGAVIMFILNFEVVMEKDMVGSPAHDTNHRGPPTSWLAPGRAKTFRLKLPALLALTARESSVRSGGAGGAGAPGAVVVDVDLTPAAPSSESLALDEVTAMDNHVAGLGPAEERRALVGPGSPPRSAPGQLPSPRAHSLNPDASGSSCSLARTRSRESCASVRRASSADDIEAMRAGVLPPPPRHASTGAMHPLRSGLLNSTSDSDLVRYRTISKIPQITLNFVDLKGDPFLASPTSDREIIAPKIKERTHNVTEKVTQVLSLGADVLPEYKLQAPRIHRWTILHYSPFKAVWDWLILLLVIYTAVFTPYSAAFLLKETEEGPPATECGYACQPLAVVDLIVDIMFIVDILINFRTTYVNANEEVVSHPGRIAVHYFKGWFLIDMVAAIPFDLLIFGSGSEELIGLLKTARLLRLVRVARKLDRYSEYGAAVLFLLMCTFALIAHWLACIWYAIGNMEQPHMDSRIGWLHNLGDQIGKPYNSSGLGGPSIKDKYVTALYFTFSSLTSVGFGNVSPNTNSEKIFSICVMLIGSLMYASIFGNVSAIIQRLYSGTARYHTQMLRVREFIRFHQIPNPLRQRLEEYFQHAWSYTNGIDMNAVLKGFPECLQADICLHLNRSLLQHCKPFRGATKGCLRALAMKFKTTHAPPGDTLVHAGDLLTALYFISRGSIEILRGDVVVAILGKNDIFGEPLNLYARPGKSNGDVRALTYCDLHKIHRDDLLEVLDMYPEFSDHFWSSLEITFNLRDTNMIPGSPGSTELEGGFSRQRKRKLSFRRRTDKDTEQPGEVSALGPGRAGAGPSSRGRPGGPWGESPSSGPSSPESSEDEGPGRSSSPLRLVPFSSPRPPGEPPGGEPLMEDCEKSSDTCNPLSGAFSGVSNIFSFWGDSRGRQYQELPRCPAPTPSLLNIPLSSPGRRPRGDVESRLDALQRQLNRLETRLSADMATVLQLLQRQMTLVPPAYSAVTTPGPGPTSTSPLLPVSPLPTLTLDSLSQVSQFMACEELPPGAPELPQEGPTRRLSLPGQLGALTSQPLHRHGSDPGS
Chain of Thyrotropin-releasing hormone receptor (Homo sapiens) (P34981 whole entry, looked up): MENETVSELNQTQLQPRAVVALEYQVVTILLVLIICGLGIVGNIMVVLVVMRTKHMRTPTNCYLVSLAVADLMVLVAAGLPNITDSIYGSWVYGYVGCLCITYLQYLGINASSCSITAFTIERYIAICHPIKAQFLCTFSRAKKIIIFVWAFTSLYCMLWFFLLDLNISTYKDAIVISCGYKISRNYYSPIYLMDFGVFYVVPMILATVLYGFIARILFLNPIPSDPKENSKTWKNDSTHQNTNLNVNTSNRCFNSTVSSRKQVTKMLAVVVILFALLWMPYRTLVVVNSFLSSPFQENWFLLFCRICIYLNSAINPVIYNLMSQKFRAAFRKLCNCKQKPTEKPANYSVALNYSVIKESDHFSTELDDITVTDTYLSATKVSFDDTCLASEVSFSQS
Chain of Glutaminase kidney isoform, mitochondrial (Homo sapiens) (O94925 whole entry, looked up, canonical isoform): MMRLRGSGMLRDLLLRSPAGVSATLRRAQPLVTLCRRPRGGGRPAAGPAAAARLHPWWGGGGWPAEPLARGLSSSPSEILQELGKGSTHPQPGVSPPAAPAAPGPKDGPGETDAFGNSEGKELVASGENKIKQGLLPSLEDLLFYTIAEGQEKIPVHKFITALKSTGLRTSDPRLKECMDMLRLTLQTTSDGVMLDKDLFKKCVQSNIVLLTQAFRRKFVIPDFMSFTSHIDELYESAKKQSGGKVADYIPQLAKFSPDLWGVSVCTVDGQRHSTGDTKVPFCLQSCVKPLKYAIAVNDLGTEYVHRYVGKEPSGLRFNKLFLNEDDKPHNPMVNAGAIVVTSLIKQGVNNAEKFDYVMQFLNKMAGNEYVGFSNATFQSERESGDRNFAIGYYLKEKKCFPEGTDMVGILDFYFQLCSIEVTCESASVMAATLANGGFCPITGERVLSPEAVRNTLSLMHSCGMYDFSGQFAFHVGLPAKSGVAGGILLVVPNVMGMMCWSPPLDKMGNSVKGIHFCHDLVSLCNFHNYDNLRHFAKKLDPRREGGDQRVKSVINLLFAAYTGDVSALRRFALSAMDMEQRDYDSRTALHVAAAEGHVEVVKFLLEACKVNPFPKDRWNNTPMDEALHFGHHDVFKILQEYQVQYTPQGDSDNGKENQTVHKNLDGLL
Chain of Galactokinase (Homo sapiens) (P51570 whole entry, looked up): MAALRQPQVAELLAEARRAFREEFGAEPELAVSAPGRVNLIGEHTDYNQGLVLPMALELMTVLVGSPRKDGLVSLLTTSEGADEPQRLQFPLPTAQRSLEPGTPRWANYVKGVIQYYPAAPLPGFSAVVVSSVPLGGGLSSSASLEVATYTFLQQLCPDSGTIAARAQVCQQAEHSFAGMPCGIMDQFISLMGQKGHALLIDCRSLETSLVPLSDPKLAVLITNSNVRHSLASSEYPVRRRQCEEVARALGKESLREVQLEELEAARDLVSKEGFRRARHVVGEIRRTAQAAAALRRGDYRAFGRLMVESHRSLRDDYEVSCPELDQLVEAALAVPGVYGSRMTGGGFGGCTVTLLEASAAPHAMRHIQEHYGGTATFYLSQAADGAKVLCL
Chain of DNA dC->dU-editing enzyme APOBEC-3G (Homo sapiens) (Q9HC16 whole entry, looked up): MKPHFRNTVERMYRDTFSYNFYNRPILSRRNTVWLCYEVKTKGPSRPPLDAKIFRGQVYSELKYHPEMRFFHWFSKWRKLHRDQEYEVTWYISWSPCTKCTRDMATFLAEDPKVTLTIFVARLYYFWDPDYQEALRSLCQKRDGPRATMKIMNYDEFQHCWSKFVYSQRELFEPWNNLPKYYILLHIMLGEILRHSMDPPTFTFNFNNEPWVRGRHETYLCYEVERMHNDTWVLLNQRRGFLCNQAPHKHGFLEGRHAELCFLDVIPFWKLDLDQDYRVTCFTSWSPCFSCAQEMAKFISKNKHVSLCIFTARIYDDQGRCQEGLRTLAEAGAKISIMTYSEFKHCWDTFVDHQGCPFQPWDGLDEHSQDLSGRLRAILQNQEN
Chain of Arylsulfatase A (Homo sapiens) (P15289 whole entry, looked up): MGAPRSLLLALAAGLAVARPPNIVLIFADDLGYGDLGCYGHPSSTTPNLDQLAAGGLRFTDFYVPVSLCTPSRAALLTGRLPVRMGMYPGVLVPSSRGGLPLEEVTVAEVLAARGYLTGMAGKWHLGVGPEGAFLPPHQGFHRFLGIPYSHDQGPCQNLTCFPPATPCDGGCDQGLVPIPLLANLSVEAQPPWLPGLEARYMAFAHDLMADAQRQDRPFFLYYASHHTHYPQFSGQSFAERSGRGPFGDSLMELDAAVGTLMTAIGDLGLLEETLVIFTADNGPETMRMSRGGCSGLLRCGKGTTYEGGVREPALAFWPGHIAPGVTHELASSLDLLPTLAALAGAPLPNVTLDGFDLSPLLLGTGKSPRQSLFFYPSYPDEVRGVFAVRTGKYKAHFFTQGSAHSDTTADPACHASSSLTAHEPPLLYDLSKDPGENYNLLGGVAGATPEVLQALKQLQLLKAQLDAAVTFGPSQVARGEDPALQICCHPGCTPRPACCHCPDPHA
Chain of Phosphoglycerate kinase, glycosomal (Trypanosoma brucei brucei) (P07378 whole entry, looked up): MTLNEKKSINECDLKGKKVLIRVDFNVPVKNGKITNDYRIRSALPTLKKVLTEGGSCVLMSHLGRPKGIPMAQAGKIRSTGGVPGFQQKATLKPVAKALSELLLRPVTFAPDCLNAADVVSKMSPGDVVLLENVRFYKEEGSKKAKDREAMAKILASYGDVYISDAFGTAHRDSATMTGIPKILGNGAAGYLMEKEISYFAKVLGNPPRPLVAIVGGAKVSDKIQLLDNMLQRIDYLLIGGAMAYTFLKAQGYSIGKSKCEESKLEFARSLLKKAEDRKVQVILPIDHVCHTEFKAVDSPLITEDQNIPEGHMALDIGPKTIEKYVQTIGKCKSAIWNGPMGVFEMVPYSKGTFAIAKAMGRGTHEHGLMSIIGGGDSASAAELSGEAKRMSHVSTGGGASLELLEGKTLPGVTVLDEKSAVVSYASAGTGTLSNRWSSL
Chain of Glucagon-like peptide 1 receptor (Homo sapiens) (P43220 whole entry, looked up): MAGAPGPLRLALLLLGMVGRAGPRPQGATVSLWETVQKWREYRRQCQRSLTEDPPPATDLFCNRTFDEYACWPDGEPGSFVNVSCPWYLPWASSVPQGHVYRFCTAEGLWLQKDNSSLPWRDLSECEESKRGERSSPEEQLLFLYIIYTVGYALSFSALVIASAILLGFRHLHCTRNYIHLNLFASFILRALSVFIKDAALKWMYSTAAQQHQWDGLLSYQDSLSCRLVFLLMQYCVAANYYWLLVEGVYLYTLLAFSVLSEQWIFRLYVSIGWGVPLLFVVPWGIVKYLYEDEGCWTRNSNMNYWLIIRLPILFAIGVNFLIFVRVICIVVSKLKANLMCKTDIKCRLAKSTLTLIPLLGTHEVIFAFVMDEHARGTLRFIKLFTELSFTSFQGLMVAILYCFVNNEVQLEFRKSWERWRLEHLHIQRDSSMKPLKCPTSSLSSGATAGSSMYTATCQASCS

As for `N#C/C(=C\c1ccc(O)c(O)c1)C(=O)Nc1ccccc1`, the result in experiment [1], in [2], in experiment [6], in experiment [7], in [8] and in [10] was inactive. Besides, the result in experiment [15], in experiment [16], in experiment [17], in experiment [18] and in experiment [20] was inactive. For the same molecule, the Potency entry in experiment [3], in experiment [4], in experiment [9], in [11], in [12] and in experiment [13] was “inactive” each time. For the same molecule, in experiment [19], the Potency entry is “inactive”. The activation in experiment [5] is 5.88% (inactive). For the same molecule, the viability change in [6] was -12%. Besides, the Potency in experiment [14] was 631 nM (active).

The values are drawn from PubChem BioAssay (NCATS).
